PubChem BioAssay (NCI)
The panel holds about 83,000 compounds, 20% with a hit somewhere; the sample as a whole holds those more often.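 Values shown are percent growth following 48 h exposure of cells in 96-well plates to a single concentration of compound; below 10 was considered active.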 Active and inactive are the calls of the source.

Test system: MDA-MB-468 breast
Test: NCI-60 one-dose screen, 48 h (100 = growth as untreated, 0 = no growth, -100 = all killed)
Conditions: 10 µM unless noted

Row | SMILES | growth
1 | COc1cccc2c1CN(C(=O)c1ccc(O)c(C(=O)N3Cc4ccc(OCCC[P+](c5ccccc5)(c5ccccc5)c5ccccc5)cc4C3)c1)C2 | -2.86% (active)
2 | COc1ccc(OC)c(NC(=O)c2cc3oc4ccccc4c3cc2O)c1 | 96.9% (inactive)
3 | CC(C)Sc1nc(NN)c(C#N)c(-c2ccccc2)n1 | 113% (inactive)
4 | CCCCCCCC/C=C\CCCCCCCCOc1ccccc1CC(=O)NCC[N+]1(C)CCCC1 | 40.3% (inactive)
5 | CCOC(=O)c1c(C)nc2c(c1N)CC(=O)N2Cc1ccc(OC)cc1 | 36.2% (inactive)
6 | COc1ccccc1Nc1cc(O)c2c(=O)cc(-c3ccccc3)oc2c1 | -1.72% (active)
7 | N#Cc1c(-c2ccc(F)cc2)nc(N/N=C/c2c[nH]c3ccccc23)nc1N1CCOCC1 | 25.2% (inactive)
8 | CCOC(=O)C/C(=N\Nc1cc(=O)[nH]c2ccc(Br)cc12)C(=O)OCC | 99.3% (inactive)
9 | O=S(=O)(O)c1cccnc1 | 124% (inactive)
10 | CCN(CC)CCNCC(O)Cc1ccc(OC)cc1 (configuration not stated) | 105% (inactive)
11 | COc1cc(/C=C2\CN(C)C/C(=C\c3cc(CN4CCCCC4)c(O)c(OC)c3)C2=O)cc(CN2CCCCC2)c1O | 13% (inactive)
12 | COc1ccc2nc(SCC(=O)Nc3ccccc3C)[nH]c2c1 | 98% (inactive)
13 | CCN(CC)CCNc1ccc(CO)c2oc3cc(Cl)ccc3c(=O)c12 | 68.1% (inactive)
14 | Nc1nc(Nc2ccccc2)c2ncn(Cc3ccc4c(c3)OCO4)c2n1 | 13.4% (inactive)
15 | CN1CCN(Cc2ccc(NC(=O)c3cncc(C#Cc4ncc5cnccn45)c3)cc2C(F)(F)F)CC1 | 86.7% (inactive)
16 | O=C(Nc1cccc2cccnc12)c1cc(C(=O)c2ccc(Cl)cc2)n2ccc(-c3ccncc3)cc12 | 108% (inactive)
17 | COc1ccc2c(c1)c(-c1nc(-c3c[nH]c4ncccc34)cs1)cn2C | -5.16% (active)
18 | Cc1cc(C2(c3cc(C)c(O)cc3C)OS(=O)(=O)c3ccccc32)c(C)cc1O | 114% (inactive)
19 | Cc1c(C(C)(C)C)cc(C(C)(C)C)c2c1CN(C)CO2 | 122% (inactive)
20 | CCN1C(=O)N(CC)C2C1NN=c1s/c(=C\c3ccc(C(F)(F)F)cc3)c(=O)n12 (configuration not stated) | 9.87% (active)
21 | N#CC(C#N)=NO | 93.2% (inactive)
22 | CC1OC(C(=O)N2CCN(CCO)CC2)CC1COC1CCCCC1 (configuration not stated) | 94.6% [50 µM] (inactive)
23 | C=CCOc1ccc(N=NC(C#N)C#N)cc1 | 30.3% (inactive)
24 | N#C/C(=C\c1ccc(F)cc1)n1nc2cccc(F)c2n1 | 21.6% (inactive)
25 | CCCCCCCCCCCCNCCCc1ccccc1 | 13% (inactive)
26 | COc1ncc(-c2ccc3nccc(-c4ccnnc4)c3c2)cc1NS(=O)(=O)c1ccc(F)cc1F | -73% (active)
27 | Cc1n[nH]c(=O)n(/N=C\c2c[nH]c3ccccc23)c1=O | 106% (inactive)
